# Screening data as filed in PubChem BioAssay.
# Rows were chosen to be rich in hits. Some 3.6% of all compounds tested hit in one or more screens of this group.
# Myeloid diff 2: induction of myeloid progenitor differentiation, primary screen, cell-based, flow cytometry, MLPCN library; ER-HoxA9 myeloid progenitors, lysozyme-GFP differentiation; calls only at 10 µM; hit rate 1% among 360,000; AID 624256, 2012;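 active = normalized GFP-positive differentiation at or above the plate's own cutoff, the solvent-only control mean plus 3 SD; inconclusive = no clear call, values can overlap the other calls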;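 also: cells exposed to compound for four days before flow analysis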
# NadD block: inhibitors of S. aureus NadD, primary screen, biochemical, colorimetric, uHTS; Nicotinate-nucleotide adenylyltransferase NadD (Staphylococcus aureus N315); purified NadD enzyme, colorimetric absorbance read-out; inhibition, % at 20 µM; hit rate 0.78% among 360,000; AID 602399, 2012; in the data active = inhibition above about 26%
# NRP1-CendR mod: modulators of CendR peptide binding to NRP-1, primary screen, biochemical, fluorescence polarization, uHTS. AID 602438, 2012. FAM-RPARPAR peptide binding to NRP-1. Neuropilin-1 (Homo sapiens), O14786. inhibition, % at 25 µM. hit rate 0.85% among 360,000;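 active = inhibition or corrected inhibition above about 18%, plus a signal ratio from 0.5 to 1.5, limit read from the data, passing the limit was not always enough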
# CRFR2-BP antag: antagonists of CRF-BP/CRF-R2 complex, primary screen, cell-based, HEK293, calcium dye fluorescence, uHTS; hit rate 0.59% among 350,000; CRF-induced calcium fluorescence; inhibition, % at 11.8 µM; AID 588475, 2011;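 active = inhibition of the ligand-induced calcium signal above about 50% at the single tested concentration, limit read from the data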
# FAS-TE inh: FAS thioesterase domain inhibitors, primary screen, biochemical, fluorescence intensity, uHTS; recombinant FAS-TE, OMFH fluorogenic substrate, fluorescence endpoint; inhibition, % at 15 µM; hit rate 0.67% among 360,000;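 active = compounds whose normalised, plate-corrected inhibition of enzyme fluorescence in the single-dose primary screen is 50% or more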
# A number is an active result; – = inactive; ? = inconclusive; · = no result shown; + = active, no number.
SMILES,Myeloid diff 2,NadD block,NRP1-CendR mod,CRFR2-BP antag,FAS-TE inh
O=C(C1CC(=O)N(c2ccc3c(c2)OCCO3)C1)N1CCN(Cc2ccccc2F)CC1 (stereo not drawn),–,–,–,–,–
O=C(CCCc1ccccc1)N1CCN(c2ccc([N+](=O)[O-])cc2)CC1,–,–,–,68,–
CCO[C@@H]1OC(C(=O)NCc2ccccc2)=C[C@H](c2ccc(Br)cc2)[C@H]1CCCO,–,–,24,–,–
CCCCCCCCN1C(=O)[C@H](CC(=O)NCc2cccc(C(F)(F)F)c2)C[C@@]2(C(=O)OC)CCCCC=C12,–,–,–,·,–
CC(OC(=O)c1c2c(nc3ccccc13)/C(=C\c1ccc3c(c1)OCO3)CCC2)C(=O)Nc1ccc(S(N)(=O)=O)cc1 (stereo not drawn),–,44,–,–,–
N#CC1=C(N)Oc2cc(N)ccc2C1c1ccsc1 (stereo not drawn),–,–,–,–,–
COc1cc2c(c(OC)c1O)C(=O)CO2,–,–,–,–,–
CSCC[C@H](NC(=O)C1CCN(S(=O)(=O)c2ccc(C)cc2)CC1)C(=O)NCC1CCCO1 (stereo partly drawn),–,–,–,–,–
Cc1ccc(/C=N/NC(=O)c2cccc(NC(=O)c3ccccc3Cl)c2)o1,+,–,–,–,–
CC(C)CCNC(=O)NC(=O)COC(=O)/C=C/c1cccc([N+](=O)[O-])c1,+,–,–,–,–
CN(C(=O)COC(=O)c1ccc([N+](=O)[O-])cc1)c1ccccc1,–,–,–,–,–
C=CCc1c(OC(C)=O)c2ccccc2n(C)c1=O,–,–,25.0,–,–
CCCCc1ccc(NC(=S)N2CCC(O)CC2)cc1,+,–,–,–,–
Cc1ccnc2nc(C(=O)OCC(=O)NCc3cccc(Cl)c3)nn12,–,–,–,–,–
COc1ccc(C(=O)Nc2nnc(Cc3cccs3)s2)cc1OC,+,–,–,–,–
O=C(c1ccc2ncsc2c1)N1CCN(c2cccc(C(F)(F)F)c2)CC1,+,–,–,–,–
O=[N+]([O-])c1cccc(C=NNc2ccc3ccccc3n2)c1O,·,–,–,78,–
COc1cccc(-c2c(-c3cc(OC)cc(OC)c3)n(C)c3ccc(-c4cnc(OC)nc4)cc23)c1,–,–,–,–,–
COc1c2c(c3c(c1OC)c(=O)c1ccccc1n3C)OCO2,?,–,25.8,–,–
CCCCNc1ccc2c3c(cccc13)C(=O)N(CCCC)C2=O,+,–,–,–,–
CCOP(=O)(OCC)C(Nc1cccc([N+](=O)[O-])c1)c1ccccc1 (stereo not drawn),–,–,–,84.1,–
C[C@@]12CCC=C[C@H]1[C@H](c1ccc(/C=C/c3ccccc3)cc1F)N(Cc1ccccc1)C2=O,–,–,21,–,–
COc1ccc(C(Nc2cccc([N+](=O)[O-])c2)P(=O)(OC(C)C)OC(C)C)cc1 (stereo not drawn),–,–,–,–,–
Cc1ccc(NC(=O)c2cc(S(=O)(=O)N3CCCCC3)c[nH]2)cc1Cl,–,–,–,·,–
CCCCN(C)S(=O)(=O)c1cc2c3c(c1)CCC(=O)N3CCC2,–,–,–,–,–
SMILES,Myeloid diff 2,NadD block,NRP1-CendR mod,CRFR2-BP antag,FAS-TE inh
CCN1CCc2c(sc(NC(=O)c3ccc(S(=O)(=O)N(C)c4ccccc4)cc3)c2C(=O)NC)C1,+,–,–,–,–
CC1Cn2c(nnc2-c2ccccc2O)S1 (stereo not drawn),–,–,–,–,–
N#CC1=C(N)Oc2cc(N)ccc2C1c1cc(Br)cs1 (stereo not drawn),+,–,–,–,–
COc1ccc(CC(N)c2csc(NC(=O)Nc3ccc(OC)cc3)n2)cc1 (stereo not drawn),–,–,–,·,–
O=C(Nc1ccc(F)c(F)c1)C1CCCN(S(=O)(=O)c2cccc3nonc23)C1 (stereo not drawn),+,–,–,–,–
Cc1ccc(NC(=S)N/N=C2\CCCCC2C)cc1 (stereo not drawn),+,–,–,–,–
Cc1ccc(NCCc2ccc(C)nc2)cc1,–,–,20,–,–
Cc1ccc(CNC(=O)c2cc(-c3ccccc3)nn2CC2CC(c3cccc([N+](=O)[O-])c3)=NO2)cc1 (stereo not drawn),–,–,–,–,–
COc1ccc(NC(=O)Nc2ccc(O)c3ccccc23)cc1,·,·,·,50,·
Cc1cc(C)n(C(=O)c2cc([N+](=O)[O-])cc([N+](=O)[O-])c2)n1,–,–,–,–,–
CC(C)C[C@@H](C)C(=O)N(Cc1ccccc1)c1ccccc1,–,–,32.0,–,–
O=C(c1ccc(N2CCCS2(=O)=O)cc1)N1CCN(c2ccccc2)CC1,–,–,–,–,–
CCOC(=O)CC(=O)Nc1ncnc2c1C(c1ccccc1)c1c(ccc3ccccc13)O2 (stereo not drawn),–,–,24,–,–
CC(C)c1nc2sc(C(=O)O)c(N)c2c2c1CCCC2,–,–,–,–,–
COC(=O)c1cc2c(C)nn(-c3ccccc3)c2s1,–,–,31.0,–,–
CCc1nc(N)c(C#N)c(-c2cccnc2)c1C,–,–,–,–,–
Cc1[nH]n(C(N)=S)c(=O)c1N=Nc1cccc([N+](=O)[O-])c1C,–,–,–,–,–
CC(C)CNc1oc(-c2ccccc2Cl)nc1C#N,–,–,26,–,–
CN1CCN(C(=O)CSc2nc(-c3cccs3)ccc2C#N)CC1,+,–,–,–,–
CCCCNC(=O)c1nc(-c2cccnc2)oc1-c1ccc(OC(F)(F)F)cc1,–,·,–,·,·
CCOC(=O)C1=C(C2=CCCCC2)c2ccc(OC)cc2N(S(=O)(=O)C(F)(F)F)C1C(=O)OCC (stereo not drawn),–,–,–,–,–
COc1cccc(NC(=O)C(C)C)c1,–,–,–,–,–
CC(C)[C@@H]1Cc2[nH]c(=S)[nH]c(=O)c2[C@H](CCc2ccccc2)O1,–,–,–,·,–
